# A selection: hits, their analogues and other compounds. The true share with any hit is near 5.7%.
# D3 ag: activates the human D3 dopamine receptor | max activation, % | D3R DiscoveRx beta-arrestin cells, luminescence, 90 min | actives 0.58% (n = 410,000) | AID 652048 | P35462; in the data active = max activation above about 30%; note: 0% is about no effect
# Target sequence (P35462 whole entry, looked up): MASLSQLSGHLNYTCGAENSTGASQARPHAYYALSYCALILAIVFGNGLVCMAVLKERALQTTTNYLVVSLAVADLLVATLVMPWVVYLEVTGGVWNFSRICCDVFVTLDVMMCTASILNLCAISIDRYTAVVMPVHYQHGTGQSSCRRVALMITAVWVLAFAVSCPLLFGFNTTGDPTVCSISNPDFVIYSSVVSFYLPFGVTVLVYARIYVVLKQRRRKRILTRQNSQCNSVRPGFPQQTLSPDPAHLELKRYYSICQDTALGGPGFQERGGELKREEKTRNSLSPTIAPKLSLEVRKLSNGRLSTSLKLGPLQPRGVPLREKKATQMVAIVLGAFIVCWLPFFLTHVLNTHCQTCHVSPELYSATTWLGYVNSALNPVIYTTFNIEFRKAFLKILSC
#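 Agonist mode: compounds and dopamine controls were applied to plated cells for 90 min at 37 degrees C after an overnight attachment at 1500 cells/well. Luminescent read-out followed 30 - 60 minutes at room temperature with DiscoveRx detection reagent.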
# GLP-1R inv ag: acts as inverse agonist at human GLP-1 receptor; P43220; HEK293 GLP-1R CRE-luciferase, luminescence, 24 h; GLP-1R form is constitutively active; Potency, µM (titrated, usually from 38.3 µM), inactives show top-dose activity change, negative = inhibition, most hits filed as inhibitors; actives 1.6% (n = 410,000); note: potency is the fitted concentration of half-maximal effect; % is set by controls: 0 for no effect and ±100 for the full control effect; nearly all actives have a fitted effect of over 55% in size
#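 Cells are plated, allowed 12 hours at 37 deg C, then treated with compounds for 24 hr before luciferase detection reagent is added and luminescence is read after 12 min at room temperature. The HEK293 line carries constitutively active GLP-1R with a cAMP-responsive reporter.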
# GLP1R cytotox: cytotoxicity in counter-screen for GLP-1R inverse agonists; HEK293 cAMP-luciferase reporter cells, luminescence, 24 h; Potency, µM (series often up to 38.3 µM), without a hit: top-dose activity change, negative = inhibition, hits mostly inhibitors; actives 0.13% (n = 410,000); AID 624418;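 note: loss of luciferase light is scored as toxicity; potency is the fitted concentration of half-maximal effect; % is set by controls: 0 for no effect and ±100 for the full control effect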
#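 A 23 nL compound transfer followed 12 hours of cell culture at 37 deg C; exposure then lasted 24 hr. Luciferase assay detection reagent was dispensed and plates read for luminescence after a 12 min room-temperature wait.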
# ClpP mod: qHTS Assay for Activators of ClpP. ATP-dependent Clp protease proteolytic subunit (Bacillus subtilis (strain 168)), P80244. purified B. subtilis ClpP, FRET peptide cleavage, 20 min. Potency, µM (highest dose often 57.5 µM), for inactives: at the highest dose activity change, negative = active. actives 1.9% (n = 340,000); active = well fitted falling curve with a large enough effect; inconclusive = small, poorly fitted or top-dose-only effect; inactive = no such curve, though single readings can be large or run the other way; note: potency is the fitted concentration of half-maximal effect; the source files actives as falling curves though it sought activators and does not explain the sign; nearly all actives have a fitted effect of over 65% in size
#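 Buffer: 100 mM Tris/HCl pH8, 100 mM KCl, 0.05% low protease BSA, 2.5% glycerol, 0.01% Tween-20. ClpP 10 microg/mL final; 20 min RT; delta FRET normalized to ADEP and DMSO controls.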
# DRD3 antagonist: D3 dopamine receptor (human) antagonism; P35462; D3R cells, DiscoveRx beta-arrestin luminescence, antagonist mode; stronger effect = lower value; max response, negative = inhibition, %; actives 2.5% (n = 360,000); in the data active = max response below about -50%; inconclusive = no clear call, values can overlap the other calls; note: % is set by controls: 0 for no effect and ±100 for the full control effect
#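 Cells expressing the human receptor were seeded at 1500 cells/well, incubated overnight at 37 degrees C in 5% CO2, then exposed to library compounds with dopamine controls for 90 minutes at 37 degrees C before luminescent detection.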
# GLP1R ag: activates the human GLP-1 receptor. P43220. HEK293 GLP-1R CRE-luciferase, luminescence, 4-6 h; cells express a hypersensitive GLP-1R form. Potency, µM (highest dose often 45.6 µM), without a hit: top-dose activation, most hits filed as activators. actives 0.007% (n = 380,000). AID 624172; note: potency is the fitted concentration of half-maximal effect; % of control where 0% means no effect
# Active calls of the source: *; i = inactive; ? = inconclusive; . = no result given; ! = a repeat was not active; [ ] = remark or other dose. Unless noted, calls come from the whole dose curve; as a rule, active = well fitted curve in the direction sought with a large enough effect; inconclusive = small, poorly fitted or top-dose-only effect, or another doubt; inactive = no such curve, though single readings can be large; an effect the other way counts as inactive or inconclusive.
SMILES,D3 ag,GLP-1R inv ag,GLP1R cytotox,ClpP mod,DRD3 antagonist,GLP1R ag
COc1ccc2ccc(O)c(CN3CC=C(c4ccccc4)CC3)c2c1,0.4,?,-21.0%,-22.7%,?,4.0%
Cc1ccc(C)c(CN2CCC(CNC(=O)Nc3ccc(Br)cc3F)CC2)c1,-18.4,7.08µM*,?,-0.7%,-15.6,10.3%
CCOc1ccc2nc(N(CCN(CC)CC)C(=O)c3ccc([N+](=O)[O-])cc3)sc2c1,-1.3,?,5.9%,.,-4.1,24.7%
COc1cccc(CN(C)C[C@@H]2OCc3ccccc3-c3c(n(C)c4ccccc34)C(=O)N([C@@H](C)CO)C[C@H]2C)c1,4.4,10µM*,?,-4.3%,15.4,-2.7%
NC(=O)c1cccc(-c2cccc(OC(=O)NC3CCCCC3)c2)c1,1.1,39.9%,-6.4%,-1.0%,-0.7,-10.6%
CCCCn1nnnc1C(c1cccs1)N1CCC2(CC1)C(=O)NCN2c1ccccc1 (stereo unspecified),-10.2,?,-12.9%,-0.1%,-52.2*,-5.4%
CC(C)c1ccc(/C=N/NC(=O)c2nnn(-c3nonc3N)c2CSC2=NCCS2)cc1,0.3,?,?,-7.8%,-19.9,-3.3%
COc1ccc(CN2Cc3cnnn3-c3ccccc3C2C#N)cc1 (stereo unspecified),-34.0,2.82µM*,?,0.9%,-77.6*,-13.0%
O=C(CS(=O)C(c1ccccc1)c1ccccc1)NO (stereo unspecified),8.8,.,.,.,.,16.1%
CC12CN3CC(C)(CN(C1)P3(=O)Oc1ccccc1)C2=O (stereo unspecified),1.0,5.5%,-12.3%,-1.3%,9.6,-9.7%
COc1cccc(C(c2nnnn2-c2ccc3c(c2)OCCO3)N2CCC(n3c(=O)[nH]c4ccccc43)CC2)c1OC (stereo unspecified),2.7,-63.4%,-37.1%,2.6%,22.9,-0.2%
Cc1cccc(CNCCc2c[nH]c3ccccc23)c1,-17.4,?,?,.,-24.6,0.7%
S=c1[nH]nc(-c2cccs2)n1C1CCCCC1,7.5,-23.0%,?,31.6µM*,-0.6,-2.0%
CC(C)COP(=O)(c1ccc(N(C)C)cc1)C(Nc1ccccc1)c1ccccc1 (stereo unspecified),-7.8,?,-19.5%,3.2%,-13.5,-2.3%
CCCC1=Nc2cc(C(=O)NCCc3ccc(OC)cc3OC)ccc2Sc2ccccc21,-7.6,?,-10.4%,-6.4%,.,2.5%
CCC(C)OC(=O)c1c(N)n(Cc2cccs2)c2nc3ccccc3nc12 (stereo unspecified),-2.5,?,48.0%,14.1µM*,-11.9,0.0%
O=C(c1ccc(Cl)cc1)c1cn(Cc2ccccc2)c2cc3c(cc2c1=O)OCCO3,-8.1,?,-15.4%,-13.4%,.,.
CNC(=O)Oc1cccc(-c2cn3cc(OC(=O)NC)ccc3n2)c1,1.8,13.1%,-16.6%,14.1µM*,-3.6,0.7%
c1ccc(CCN2CCC(N3CCN(c4ccccc4)CC3)CC2)cc1,68.9*,1.1%,3.5%,-0.4%,-24.3,14.3%
O=c1[nH]c2ccccc2n1C1CCN(Cc2ccc(-c3[nH]c4cc5ncnc5cc4nc3-c3ccccc3)cc2)CC1,-16.4,?,-19.5%,-15.6%,-95.8*,2.8%
O=C(NC1CCCc2ccccc21)c1ccccc1OC(F)F (stereo unspecified),-5.3,-28.9%,?,.,9.4,11.0%
COc1ccc(C(=O)CCNc2ccc(F)cc2)cc1,-14.3,14.2%,-1.0%,28.2µM*,-5.5,7.4%
CN(C)c1ccc(CNC(=O)Cn2c(=O)oc3cc(S(=O)(=O)N4CCCCCC4)ccc32)cc1,1.3,?,11.0%,1.0%,.,.
CC(NCc1ccc(Cl)cc1Cl)C(O)c1ccccc1 (stereo unspecified),-32.7,0.0%,11.2%,-1.3%,-56.4*,23.7%
CC(=O)[C@@]1(O)CC[C@@H]2[C@@H]3CCC4=CC(=O)CC[C@]4(C)[C@]3(F)[C@@H](O)C[C@@]21C,.,.,.,.,.,-6.3%

# Screening results: PubChem BioAssay, National Center for Advancing Translational Sciences (NCATS)
